Our source for the growth values is PubChem BioAssay (NCI).

What all share (assay): NCI-60 one-dose screen, 48 h (100 = growth as untreated, 0 = no growth, -100 = all killed)
Conditions in all cases: 10 µM unless noted

In assay [1] the test system is NCI-H23 lung.
Assay [2] has as its system NCI-H226 lung.
Assay [3] concerns NCI-H322M lung.
Assay [4] has as its system HOP-62 NSCLC.
Assay [5] has as its system NCI-H460 lung.
The subject of assay [6] is HOP-92 NSCLC.
In assay [7] the test system is NCI-H522 lung.
The test system of assay [8] is A549/ATCC NSCLC.
In assay [9] the test system is 786-0 renal.
The subject of assay [10] is COLO 205 colon.
Assay [11] relates to DU-145 prostate.
The test system of assay [12] is K-562 leukemia.
In assay [13] the test system is MALME-3M melanoma.
In assay [14] the test system is MDA-MB-231 breast.
In assay [15] the test system is RXF 393 renal.
Assay [16] has as its system SF-268 CNS.
Assay [17] deals with SF-295 CNS.
Assay [18] relates to SF-539 CNS.
The subject of assay [19] is UACC-257 melanoma.
For assay [20], the system named is M14 melanoma.

The panel holds about 83,000 compounds, 20% with a hit somewhere; the sample as a whole holds those more often.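 For each line, cells grew in 96-well plates with the test compound present at a single concentration for 48 hours.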 Unmarked numbers belong to inactive results. Calls of active or inactive are those of the source. The calls were made as follows: active = growth percent below 10; inactive = the rest.

Regarding `Nc1ncc(-c2ccc3ncnc(N4CCc5cc(F)c(Cl)cc54)c3c2)cc1C(F)(F)F`, the growth in [1] is 47.6%; in assay [2], 28.3%; in assay [3], 19.8%; in assay [4] it was 33.1%; in assay [5] it was 28.2%; in [6] it was 10.1%. The growth is 20.3% in assay [7]; 21.4% in assay [8]; 15.8% in assay [9]; 41.8% in [10]; 33.5% in assay [11]; 15% in assay [12]. Besides, the growth in [13] is 13.6%; in [14], 23.9%; in assay [15], -33.6% (active); in assay [16], 34.1%; in assay [17] it was 26%; in assay [18] it was 8.36% (active). The figures for the growth in assay [19] and in [20] were 48.2% and 33.8%, respectively.

In the case of `C#CCOc1cccc(-c2ncnc3cc(NC(=O)CCl)ccc23)c1`, the growth in [1] is 10.3%; in [2] it was -11% (active); in assay [3] it was 71.8%; in assay [4] it was -46.2% (active); in assay [5] it was -18.7% (active); in assay [6] it was -67.1% (active). Moreover, the growth in assay [7] was -77.1% (active); in [8], 16.7%; in [9] it was -85.4% (active); in [10], -82.4% (active); in assay [11] it was 13.9%; in assay [12], 2.03% (active). The growth in [13] is -78.8% (active); in assay [14] it was -36.4% (active); in assay [15] it was -87.9% (active); in [16], -42.2% (active); in assay [17] it was 34.4%; in [18] it was -43.9% (active). In addition, the values for the growth in assay [19] and in assay [20] were 42.8% and -52.3% (active), respectively.

Take `CCN(CC)CCN1C(=O)c2c(c(C)c3c(oc4cc(OC)ccc43)c2C)C1=O`: the growth in [1] was 95.9%; in [2] it was 27.8%; in [3] it was 85.3%; in assay [4], 95.9%; in assay [5], 44.7%; in assay [6], 100%. In addition, the growth in assay [7] was 91.9%; in assay [8], 104%; in assay [9], -74% (active); in assay [10] it was 99.1%; in assay [11] it was 75.1%; in assay [12] it was -29.2% (active). Further, the growth in assay [13] is 102%; in [14] it was 58.4%; in [15], 73.1%; in [16], 89.6%; in assay [17], 89.4%; in assay [18] it was 70.6%. In addition, the results for the growth in assay [19] and in assay [20] were 127% and 98.9%, respectively.

On to `CCNCCNc1c(C)c(-c2ccc(C(F)(F)F)cc2)c(C#N)c2nc3ccccc3n12`, for which the growth in assay [1] is 90%; in assay [2], 84.8%; in [3], 84.3%; in assay [4] it was 90.9%; in assay [5], 94.1%; in assay [6], 47.1%. Also, the growth is 76.8% in [7]; 88.7% in assay [8]; 77% in assay [9]; 88.2% in assay [10]; 99.1% in assay [11]; 54.8% in [12]. In addition, the growth was 109% in assay [13]; 90.9% in assay [14]; 90.4% in assay [15]; 80.8% in assay [16]; 91.4% in assay [17]; 82.7% in [18]. Further, the growth in assay [19] was 79.6%; in [20], 56.1%.

`O=CN1N=C(c2cccc(Nc3ccncc3)c2)CC1c1ccc2c(c1)OCO2` (stereo not given): the growth in assay [1] is 89.7%; in assay [2] it was 85.7%; in assay [3] it was 99.4%; in assay [4] it was 80.2%; in assay [5] it was 105%; in assay [6], 73.4%. The growth in [7] was 83.3%; in [8] it was 83.8%; in [9], 95.3%; in assay [10] it was 113%; in assay [11], 104%; in assay [12], 64.7%. The growth in [13] was 86.7%; in [14], 103%; in [15], 100%; in assay [16], 91.9%; in assay [17], 91.9%; in assay [18], 95.3%. The growth in assay [19] was 80.1%; in [20], 96.4%.

For the compound `N=C(N)c1ccc(-c2ccc(-c3ccc(Cl)cc3Cl)s2)nc1`, the growth in assay [1] was 85.2%; in [2], 91.7%; in assay [3], 60.9%; in [4], 90.7%; in assay [5], -60.1% (active); in [6], 84.2%. Further, the growth in assay [7] is 29%; in assay [8] it was 33.1%; in assay [9] it was 85.4%; in [10] it was -27.1% (active); in assay [11], 28.7%; in assay [12], -1.71% (active). For the same compound, the growth in assay [13] is 100%; in assay [14], 74.3%; in assay [15], 79.8%; in [16] it was 89.8%; in assay [17], 58.4%; in assay [18] it was 83.5%. In addition, the values for the growth in assay [19] and in assay [20] were 101% and 74.7%, respectively.

`CC(=O)CC(=O)c1ccccc1.[Cu+2]`: the growth in [1] is 97.1%; in assay [2] it was 114%; in assay [3] it was 105%; in assay [4] it was 119%; in [5] it was 110%; in assay [6], 120%. Also, the growth in assay [7] was 97.5%; in assay [8], 104%; in assay [9], 107%; in [10], 116%; in assay [11], 98.4%; in [12], 99%. Further, the growth in assay [13] is 95.2%; in [14], 96.5%; in assay [15], 125%; in assay [16] it was 118%; in assay [17] it was 105%; in [18], 105%. Also, the values for the growth in assay [19] and in [20] were 102% and 107%, respectively.

`Cc1ccc(Nc2oc(-c3ccccc3)nc2[P+](c2ccccc2)(c2ccccc2)c2ccccc2)cc1`: the growth in [1] is -51.8% (active); in [2], -13.8% (active); in assay [3], -21.6% (active); in assay [4], -51.1% (active); in assay [5], -81.7% (active); in [6], -44.8% (active). The growth in [7] is -57.4% (active); in [8], -25% (active); in assay [9], -77.5% (active); in assay [10], -34.7% (active); in [11], -19.4% (active); in assay [12], 0.645% (active). Also, the growth was -61.6% (active) in [13]; -83.5% (active) in assay [14]; -69.1% (active) in [15]; 10.6% in assay [16]; -85.5% (active) in assay [17]; -60.7% (active) in assay [18]. Further, the growth in assay [19] is -42.5% (active); in assay [20], -76.2% (active).
